# Source: PubChem
# CYP2C19 activ – activators of human cytochrome P450 2C19. P33261. recombinant CYP2C19, luciferin-H EGE luminescence; active compounds read high; 0 = fully inhibited enzyme, 1 = untreated enzyme. activation factor at 5 µM. 96,000 tested, under 10 active. AID 1025;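 active = activation factor of at least 2 at 5 µM in the primary screen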;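 also: 0 = wells with 2.5 mM tranylcypromine and 1 = vehicle-only wells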
# Target sequence (P33261 whole entry, looked up): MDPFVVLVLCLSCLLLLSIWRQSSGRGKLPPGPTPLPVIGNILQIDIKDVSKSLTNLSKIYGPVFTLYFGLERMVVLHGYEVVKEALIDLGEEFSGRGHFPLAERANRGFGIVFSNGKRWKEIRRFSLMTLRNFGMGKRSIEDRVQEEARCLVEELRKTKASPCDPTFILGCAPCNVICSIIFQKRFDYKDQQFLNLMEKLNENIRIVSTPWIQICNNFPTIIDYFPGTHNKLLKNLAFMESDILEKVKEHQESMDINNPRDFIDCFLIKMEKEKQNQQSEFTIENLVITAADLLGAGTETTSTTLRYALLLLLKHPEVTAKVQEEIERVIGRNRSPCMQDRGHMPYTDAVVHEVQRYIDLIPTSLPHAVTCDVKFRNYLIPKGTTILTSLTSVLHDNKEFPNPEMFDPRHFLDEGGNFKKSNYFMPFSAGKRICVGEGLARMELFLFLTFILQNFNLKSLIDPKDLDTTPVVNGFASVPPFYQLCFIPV
# CYP2C9 inhib – blocks human cytochrome P450 2C9; P11712; inhibition, % at 5 µM; CYP2C9 Supersomes, luciferin-H conversion, luminescence; hit rate 20% among 96,000;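 active = blocking of liver enzyme CYP2C9 beyond about 50% at 5 µM, limit read from the data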
# Pyk2 oligo antag – Pyk2 (human) oligomerization antagonism. Q14289. z-score (the deposit names both 25 µM and 10 µM). hit rate 0.83% among 99,000. AID 1347419. Q293 cells, Pyk2 FERM NanoBiT luminescence; active compounds read low;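 active = Z-score of -3 or lower, scaled per plate to the spread of control and sample wells; inactive = z-score above -3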;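 also: negative z-score means lost luminescence so less FERM oligomerization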
# CYP2C9 activ – activators of human CYP2C9; hit rate 1.4% among 96,000; P11712; activation factor at 5 µM; recombinant CYP2C9, luciferin-H conversion, luminescence; active compounds read high; factor 1 = untreated enzyme, 0 = blocked; AID 1024;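 active = activation factor of 2 or more for CYP2C9 at a 5 µM dose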;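 also: 0 = sulfaphenazole-blocked wells and 1 = vehicle-only wells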
# Cav32 inh – inhibitors of human Cav3.2 T-type calcium channel | O95180 | Cav3.2-expressing cells, Fluo-4 calcium fluorescence FDSS; active compounds read low | B-score at 10 µM | hit rate 4% among 100,000 | AID 449739;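 active = single-dose well whose peak fluorescence ratio is a statistical outlier from its plate by either plate-standardised score or position-corrected B-score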
# CYP2C19 inh – inhibitors of human CYP2C19; CYP2C19 Supersomes, luciferin-H EGE luminescence, 30 min; hit rate 21% among 96,000; P33261; inhibition, % at 5 µM; AID 778;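 active = CYP2C19 inhibition above a set limit at 5 µM in the primary screen, cut at about 50% in these data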;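 also: plate controls were negative control wells for no effect and 2.5 mM tranylcypromine positive control for full effect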
# An asterisk follows results filed as active; x = no result given. Compounds with a hit are over-represented: about 27% of the library has one in this group of screens.
SMILES,CYP2C19 activ,CYP2C9 inhib,Pyk2 oligo antag,CYP2C9 activ,Cav32 inh,CYP2C19 inh
COC(=O)c1cn(NC(=O)c2ccc3c(c2)OCO3)c(=O)c2ccccc12,1,15.4,-0.24,0.8,0.762,3.1
CC(C)(C)[C@H]1C=C(C(=O)N2CCN(Cc3ccc4c(c3)OCO4)CC2)O[C@@H](OCc2ccc(CO)cc2)C1,x,x,x,x,-2.56,x
COc1cccc(NC(=O)c2nnn(CCc3ccccc3)c2N)c1,0.3,91.8*,x,0.1,-2.59*,73.2*
Cc1ccc(C(=O)CSc2nnc(CNc3ccc(C)cc3C)n2Cc2ccco2)cc1,0.2,73.1*,-0.22,0.3,-9.75*,75.1*
O=C(Nc1ccc(S(=O)(=O)NC2CCCC2)cc1)c1cnccn1,0.7,94.7*,0.57,0.1,-0.0907,27.8
CS(=O)(=O)N(CC(=O)N1CCC(C(N)=O)CC1)c1ccc(Oc2ccccc2)cc1,1.1,2.9,-0.29,1,0.0685,-9.5
Cc1cc(C)cc(N(CC(=O)NC2CC3CCC2C3)S(C)(=O)=O)c1 (stereo unspecified),0.7,-24.7,0.01,1.2,0.0473,28.5
COc1ccccc1NS(=O)(=O)c1cccc2cccnc12,0.3,30.9,x,0.7,-0.0901,70.0*
Cc1ccc(N(C)C(=O)N2CCN(S(=O)(=O)c3ccc4ccccc4c3)CC2)cc1,0.4,33.9,-1.8,0.7,-3.57,56.8*
O=C(c1cccc2ccccc12)N1CCC(N2CCN(c3ccccc3)CC2)CC1,0.8,0.5,2.02,1,1.87,15.5
Cn1c(Cl)c(C(=O)Nc2ccc(Cl)cc2)c2ccccc21,0.8,-1.8,0.75,1,0.258,19.6
COCCn1c(=S)[nH]c2cc(C(=O)N3CCN(c4ccc(F)cc4)CC3)ccc2c1=O,1,11.7,1.27,0.9,-0.0294,0.2
CCCOC1(NC(=O)c2ccccc2)C(C)=CC(=O)C=C1C,0.7,-8.7,1.69,1.1,-0.0188,25.9
COc1cccc(OC)c1C(=O)N1CCN(c2c(Cc3ccccc3)c(C)nc3ncnn23)CC1,1,38.8,-0.68,0.6,1.5,1.8
CCOC(=O)N1CCN(S(=O)(=O)c2ccc(C)cc2)C1c1ccccc1 (stereo unspecified),0.1,69.8*,-0.8,0.3,-4.1*,90.6*
Cc1cc(C)c(-c2cc(NC(=O)CSc3n[nH]c(N)n3)n(-c3ccccc3)n2)cc1C,0.1,90.2*,-2.03,0.1,-2.27,93.9*
O=C(CSCc1ccccc1)Nc1nccs1,0.5,43.6,-0.3,0.6,0.1,50.2*
Cc1cccc(C(=O)NC(NCc2ccco2)C(Cl)(Cl)Cl)c1 (stereo unspecified),0.7,57.6*,0.3,0.4,-1.81,32.2
CSc1nnc2c(n1)OC(C1CC=C(C)CC1)Nc1ccccc1-2 (stereo unspecified),1.1,-25.6,x,1.3,x,-9.4
CCn1c(=O)c(=O)[nH]c2cc(C(=O)N3CCN(c4ccccc4F)CC3)ccc21,1,12.9,-0.54,0.9,-0.27,-4.7
CCCCOC(=O)c1ccc(NS(=O)(=O)c2cc(-c3nnnn3CC)ccc2OC)cc1,0.9,71.2*,-0.94,0.3,-1.19,12.2
CC(C)(C)c1ccc(-c2nnc(SCCN3C(=O)c4ccccc4C3=O)o2)cc1,0.2,83.7*,0.95,0.2,-1.31,78.3*
COc1ccc(CSc2nnc3n(C)c(=O)c4c5c(sc4n23)CCCC5)cc1,1,-2.7,x,1,x,-3.4
CC1(C)Cc2c(sc3nc4n(c(=N)c23)CCC4)CO1,1.2,-4.3,0.1,1,-0.119,-19.1
Cc1ccc(C(=O)CSc2nccn2-c2ccccc2)cc1,0.4,31.4,2.11,0.7,-1.73,56.2*
SMILES,CYP2C19 activ,CYP2C9 inhib,Pyk2 oligo antag,CYP2C9 activ,Cav32 inh,CYP2C19 inh
Cc1ccccc1N(CC(=O)N/N=C/c1ccc(F)cc1)C(=O)c1ccccc1,0.2,94.6*,-1.54,0.1,-5.58*,80.3*
O=C(Cn1c(NCCO)nc2ccccc21)NCCc1ccc(F)cc1,0.8,-1.8,1.59,1,1.32,17.2
CCCCCCn1c(=O)c(-c2ccccc2)c(O)c2ccccc21,0.6,75.9*,-0.05,0.2,-7.08*,35.2
CCOC(=O)c1cc2sccc2n1CC(=O)Nc1ccc(OC)cc1,0.7,12.0,-2.55,0.9,-0.64,33.9
Cc1cc(OCC(=O)NCCN2CCOCC2)ccc1Br,0.2,-8.8,0.05,1.1,0.0528,85.0*
Cc1onc(-c2ccccc2Cl)c1C(=O)Nc1ccc2c(c1)OCO2,0.3,52.6*,-0.49,0.5,-0.168,70.8*
CC(/C=C/c1ccc(O)cc1)=N/O,x,x,-0.33,x,-0.00629,x
CCN1CCN(C(c2ccc(F)cc2)c2nnnn2Cc2cccs2)CC1 (stereo unspecified),0.7,4.7,0.48,1,0.0672,32.8
CSC(=NS(=O)(=O)c1ccccc1)SC,0.9,-42.4,-0.71,1.4,0.82,7.0
Cc1cccc(N2C(=O)CC(N(C(=O)c3ccco3)c3cccc(C)c3)C2=O)c1 (stereo unspecified),x,x,-0.72,x,0.191,x
Nc1nc(SCC(=O)Nc2ccc(Br)cc2F)n[nH]1,0.1,49.1,-0.84,0.5,-0.326,93.4*
CC(C)c1ccc(-c2cc(C(=O)N3N=C(C(F)F)CC3(O)C(F)F)c3ccccc3n2)cc1 (stereo unspecified),0.9,100.3*,-2.43,0,-2.23,6.9
C=CCn1c(=N)c(C(=O)OCC)cc2c(=O)n3cccc(C)c3nc21,x,x,x,x,-0.137,x
NC(=O)COC(=O)c1ccc(Oc2ccccc2)cc1,0.4,44.3,1.66,0.6,0.468,55.4*
COc1ccc(CN(C(=O)c2ccco2)c2ccc(Br)cc2)cc1OC,0.2,89.3*,-1.33,0.1,-4.55*,80.4*
O=C(O)c1ccc(-c2noc(-c3ccc(F)cc3)n2)cc1,x,x,x,x,0.457,x
CCCSc1nnc(NC(=O)Nc2ccc(F)cc2)s1,0.9,29.0,-1.74,0.7,-1.72,14.7
CCN=c1sc2ccccc2n1CC(O)COc1ccccc1 (stereo unspecified),0,92.8*,0.65,0.1,-4.17*,98.8*
Cc1ccc(C)c(C(=O)CSc2nnnn2-c2cccnc2)c1,0.6,24.2,-0.72,0.8,-1.21,35.9
O=C(c1cc2ccccn2n1)N1CCN(c2ccccn2)CC1,0.5,18.0,x,0.8,-0.118,54.9*
CC(C)Oc1ccc(CNC(=S)N/N=C/c2ccc([N+](=O)[O-])cc2)cc1,1,35.8,0.66,0.6,0.448,-3.7
CCOC(=O)c1ccc(COC(=O)c2cc3ccccc3oc2=O)o1,0.5,8.5,0.61,0.9,-0.15,52.2*
Fc1ccc(C(c2nnnn2C2CCCC2)N2CCc3ccccc32)cc1 (stereo unspecified),0.8,32.0,-2.42,0.7,x,18.6
Cc1ccc(C(=O)Nc2cccnc2)cc1NC(=O)c1ccco1,1.1,54.3*,0.13,0.5,1.31,-5.5
O=C(Oc1ccc(Br)cc1)c1cncc(Br)c1,1,4.2,0.32,1,0.00218,3.1
